From PubChem BioAssay AID1159580 (chemical genetic matrix, 2015)
Screen size: about 5,500 compounds; about 2,000 (36%) were called active. Not shown: some 18% with an inconclusive outcome. Rule as the data show it: active = normalized growth mostly below about 0.91 (no sharp cut-off); inconclusive = no clear call, values can overlap the other calls; inactive = mostly above about 0.92. Some of the results follow.

Test: chemical genetic growth profiling, strain panel (AID 1159580);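 also: tested at 20 µM; growth read once vehicle control cultures reached saturation at 30 °C; 1 = growth at the plate median or of vehicle wells; lower values mean less growth of the strain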
Details: growth OD

Measured: normalized growth

O=C(O)CCCOc1ccc(Cl)cc1Cl
active: S. cerevisiae deletion strains, locus YLR113W, strain HOG1, hits give low values 0.584 | S. cerevisiae deletion strains, locus YLR262C, strain YPT6 (second series), hits give low values 0.792 | S. cerevisiae deletion strains, locus YMR231W, strain pep5, hits give low values 0.92 | S. cerevisiae deletion strains, locus YNL183C, strain NPR1, hits give low values 0.731 | S. cerevisiae deletion strains, locus YNL322C, strain KRE1 (second series), hits give low values 0.882 | S. cerevisiae deletion strains, locus YOR231W, strain MKK1, hits give low values 0.796 | S. cerevisiae deletion strains, locus YPL256C, strain CLN2, hits give low values 0.756
inactive: S. cerevisiae deletion strains, locus YJR075W, strain HOC1, hits give low values 0.999 | S. cerevisiae deletion strains, locus YKL009W, strain mrt4, hits give low values 0.967 | S. cerevisiae deletion strains, locus YKL068W, hits give low values 0.986 | S. cerevisiae deletion strains, locus YKL085W, strain MDH1 (second series), hits give low values 0.984 | S. cerevisiae deletion strains, locus YKL085W, strain MDH1, hits give low values 0.984 | S. cerevisiae deletion strains, locus YKL160W, strain elf1, hits give low values 0.953 | S. cerevisiae deletion strains, locus YKL190W, strain CNB1, hits give low values 0.982 | S. cerevisiae deletion strains, locus YKR001C, strain vps1, hits give low values 0.996 | S. cerevisiae deletion strains, locus YKR026C, strain gcn3, hits give low values 0.926 | S. cerevisiae deletion strains, locus YKR091W, strain srl3, hits give low values 0.955 | S. cerevisiae deletion strains, locus YLL001W, strain dnm1, hits give low values 0.94 | S. cerevisiae deletion strains, locus YLL026W, hits give low values 0.945 | S. cerevisiae deletion strains, locus YLL041C, strain sdh2, hits give low values 0.951 | S. cerevisiae deletion strains, locus YLR027C, strain aat2, hits give low values 0.96 | S. cerevisiae deletion strains, locus YLR039C, strain RIC1, hits give low values 0.965 | S. cerevisiae deletion strains, locus YLR058C, strain SHM2, hits give low values 0.999 | S. cerevisiae deletion strains, locus YLR102C, strain apc9, hits give low values 1.03 | S. cerevisiae deletion strains, locus YLR221C, strain rsa3, hits give low values 0.949 | S. cerevisiae deletion strains, locus YLR258W, strain gsy2, hits give low values 0.943 | S. cerevisiae deletion strains, locus YLR262C, strain YPT6, hits give low values 0.976 | S. cerevisiae deletion strains, locus YLR268W, strain sec22, hits give low values 1.02 | S. cerevisiae deletion strains, locus YLR320W, strain mms22, hits give low values 0.955 | S. cerevisiae deletion strains, locus YLR330W, strain CHS5, hits give low values 0.995 | S. cerevisiae deletion strains, locus YLR342W, strain FKS1 (second series), hits give low values 0.997 | S. cerevisiae deletion strains, locus YLR342W, strain FKS1, hits give low values 0.922 | S. cerevisiae deletion strains, locus YLR357W, strain rsc2, hits give low values 0.888 | S. cerevisiae deletion strains, locus YLR370C, strain arc18, hits give low values 0.936 | S. cerevisiae deletion strains, locus YLR371W, strain rom2, hits give low values 1.01 | S. cerevisiae deletion strains, locus YLR384C, strain iki3, hits give low values 0.945 | S. cerevisiae deletion strains, locus YLR418C, strain cdc73, hits give low values 1.03 | S. cerevisiae deletion strains, locus YML016C, strain PPZ1, hits give low values 0.999 | S. cerevisiae deletion strains, locus YML032C, strain rad52, hits give low values 1.01 | S. cerevisiae deletion strains, locus YML120C, strain ndi1, hits give low values 0.958 | S. cerevisiae deletion strains, locus YML124C, strain tub3, hits give low values 1 | S. cerevisiae deletion strains, locus YMR058W, strain fet3, hits give low values 0.947 | S. cerevisiae deletion strains, locus YMR078C, strain ctf18, hits give low values 1.01 | S. cerevisiae deletion strains, locus YMR125W, strain sto1, hits give low values 0.913 | S. cerevisiae deletion strains, locus YMR129W, hits give low values 0.944 | S. cerevisiae deletion strains, locus YMR205C, strain PFK2, hits give low values 0.955 | S. cerevisiae deletion strains, locus YMR223W, strain ubp8, hits give low values 1.01 | S. cerevisiae deletion strains, locus YMR263W, strain SAP30, hits give low values 0.989 | S. cerevisiae deletion strains, locus YMR307W, strain GAS1, hits give low values 1 | S. cerevisiae deletion strains, locus YNL067W, strain RPL9B, hits give low values 0.997 | S. cerevisiae deletion strains, locus YNL071W, strain lat1, hits give low values 0.935 | S. cerevisiae deletion strains, locus YNL128W, strain TEP1, hits give low values 1.01 | S. cerevisiae deletion strains, locus YNL153C, strain GIM3, hits give low values 0.997 | S. cerevisiae deletion strains, locus YNL209W, strain ssb2, hits give low values 0.971 | S. cerevisiae deletion strains, locus YNL233W, strain BNI4, hits give low values 0.971 | S. cerevisiae deletion strains, locus YNL248C, strain rpa49, hits give low values 0.941 | S. cerevisiae deletion strains, locus YNL250W, strain rad50, hits give low values 1 | S. cerevisiae deletion strains, locus YNL271C, strain bni1, hits give low values 0.996 | S. cerevisiae deletion strains, locus YNL298W, strain CLA4, hits give low values 0.976 | S. cerevisiae deletion strains, locus YNL307C, strain MCK1, hits give low values 1.01 | S. cerevisiae deletion strains, locus YNL322C, strain KRE1, hits give low values 0.994 | S. cerevisiae deletion strains, locus YNR049C, strain mso1, hits give low values 0.929 | S. cerevisiae deletion strains, locus YNR052C, strain pop2, hits give low values 1.01 | S. cerevisiae deletion strains, locus YOL006C, strain TOP1, hits give low values 1.04 | S. cerevisiae deletion strains, locus YOL012C, strain htz1 1.19 | S. cerevisiae deletion strains, locus YOL147C, strain pex11, hits give low values 1.01 | S. cerevisiae deletion strains, locus YOR001W, strain rrp6, hits give low values 0.953 | S. cerevisiae deletion strains, locus YOR061W, strain CKA2, hits give low values 0.999 | S. cerevisiae deletion strains, locus YOR069W, strain VPS5, hits give low values 1 | S. cerevisiae deletion strains, locus YOR070C, strain gyp1, hits give low values 0.947 | S. cerevisiae deletion strains, locus YOR080W, strain dia2, hits give low values 0.925 | S. cerevisiae deletion strains, locus YOR083W, strain WHI5, hits give low values 0.956 | S. cerevisiae deletion strains, locus YOR106W, strain vam3, hits give low values 0.942 | S. cerevisiae deletion strains, locus YOR136W, strain idh2, hits give low values 1.02 | S. cerevisiae deletion strains, locus YOR144C, strain elg1, hits give low values 1.02 | S. cerevisiae deletion strains, locus YOR184W, strain ser1, hits give low values 1.03 | S. cerevisiae deletion strains, locus YOR265W, strain rbl2, hits give low values 0.943 | S. cerevisiae deletion strains, locus YOR270C, strain vph1, hits give low values 0.971 | S. cerevisiae deletion strains, locus YOR290C, strain snf2, hits give low values 0.962 | S. cerevisiae deletion strains, locus YOR316C, strain cot1, hits give low values 1.01 | S. cerevisiae deletion strains, locus YPL051W, strain arl3, hits give low values 0.943 | S. cerevisiae deletion strains, locus YPL055C, strain LGE1, hits give low values 1.01 | S. cerevisiae deletion strains, locus YPL078C, strain atp4, hits give low values 0.93 | S. cerevisiae deletion strains, locus YPL106C, strain sse1, hits give low values 1.03 | S. cerevisiae deletion strains, locus YPL240C, strain hsp82, hits give low values 0.937 | S. cerevisiae deletion strains, locus YPL241C, strain CIN2, hits give low values 1 | S. cerevisiae deletion strains, locus YPR119W, strain clb2, hits give low values 1.01 | S. cerevisiae deletion strains, locus YPR141C, strain kar3, hits give low values 1.01 | S. cerevisiae deletion strains, locus YPR163C, strain tif3, hits give low values 1.02 | S. cerevisiae deletion strains, locus YPR167C, strain met16, hits give low values 1.05 | S. cerevisiae deletion strains, strain wtn01, hits give low values 1.01 | S. cerevisiae strains, strain wild type, hits give low values 1
